{"source": "the supplement of paper PMC6378613", "compound": "Cc1ccc(-c2ccc3c(ccc4sc5c(c43)NC[C@@H](C)NC5=O)n2)cn1", "assay": "kinase activity remaining relative to vehicle control; higher = less inhibition", "method": "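In vitro radiometric kinase profiling of the MK2 inhibitor PF-3644022 at 0.1, 1 and 10 µM against a panel of kinases (MRC International Centre for Kinase Profiling, Dundee). Read-out is % kinase activity remaining relative to the vehicle control, mean of n=2.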"}
{"target": "Lck (UniProt P06239)", "sequence (P06239 whole entry, looked up)": "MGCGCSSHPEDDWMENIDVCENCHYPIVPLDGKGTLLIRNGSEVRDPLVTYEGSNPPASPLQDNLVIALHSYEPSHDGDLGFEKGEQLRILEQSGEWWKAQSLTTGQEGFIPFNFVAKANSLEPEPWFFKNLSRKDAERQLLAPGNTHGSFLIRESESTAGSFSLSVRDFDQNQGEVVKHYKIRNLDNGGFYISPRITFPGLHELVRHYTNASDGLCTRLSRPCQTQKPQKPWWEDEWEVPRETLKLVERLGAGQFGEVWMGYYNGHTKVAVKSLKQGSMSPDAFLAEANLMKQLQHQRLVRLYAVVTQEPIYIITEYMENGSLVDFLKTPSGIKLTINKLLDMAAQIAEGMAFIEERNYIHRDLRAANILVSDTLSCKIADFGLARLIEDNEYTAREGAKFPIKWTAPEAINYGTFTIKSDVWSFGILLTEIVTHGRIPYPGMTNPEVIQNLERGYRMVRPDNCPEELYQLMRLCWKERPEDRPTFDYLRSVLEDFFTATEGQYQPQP", "values": [{"measurement": "kinase activity remaining", "setting": "inhibitor concentration 0.1 µM", "value": 108, "unit": "%"}, {"measurement": "kinase activity remaining", "setting": "inhibitor concentration 1 µM", "value": 95, "unit": "%"}, {"measurement": "kinase activity remaining", "setting": "inhibitor concentration 10 µM", "value": 86, "unit": "%"}]}
{"target": "MST4 (UniProt Q9P289)", "sequence (Q9P289 whole entry, looked up)": "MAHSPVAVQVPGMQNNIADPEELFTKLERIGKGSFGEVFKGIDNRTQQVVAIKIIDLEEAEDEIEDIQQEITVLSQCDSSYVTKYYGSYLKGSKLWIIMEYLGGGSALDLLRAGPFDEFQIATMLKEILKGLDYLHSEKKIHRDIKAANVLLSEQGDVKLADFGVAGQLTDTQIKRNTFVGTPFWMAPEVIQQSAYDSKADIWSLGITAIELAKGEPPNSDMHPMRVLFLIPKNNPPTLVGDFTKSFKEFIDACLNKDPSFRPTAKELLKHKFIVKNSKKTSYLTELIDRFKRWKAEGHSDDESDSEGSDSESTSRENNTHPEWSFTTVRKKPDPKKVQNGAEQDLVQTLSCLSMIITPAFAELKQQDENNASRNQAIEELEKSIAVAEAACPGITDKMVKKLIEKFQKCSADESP", "values": [{"measurement": "kinase activity remaining", "setting": "inhibitor concentration 0.1 µM", "value": 99, "unit": "%"}, {"measurement": "kinase activity remaining", "setting": "inhibitor concentration 1 µM", "value": 101, "unit": "%"}, {"measurement": "kinase activity remaining", "setting": "inhibitor concentration 10 µM", "value": 91, "unit": "%"}]}
{"target": "DDR2 (UniProt Q16832)", "values": [{"measurement": "kinase activity remaining", "setting": "inhibitor concentration 0.1 µM", "value": 105, "unit": "%"}, {"measurement": "kinase activity remaining", "setting": "inhibitor concentration 1 µM", "value": 101, "unit": "%"}, {"measurement": "kinase activity remaining", "setting": "inhibitor concentration 10 µM", "value": 91, "unit": "%"}]}
{"target": "EPH-A2", "values": [{"measurement": "kinase activity remaining", "setting": "inhibitor concentration 0.1 µM", "value": 90, "unit": "%"}, {"measurement": "kinase activity remaining", "setting": "inhibitor concentration 1 µM", "value": 95, "unit": "%"}, {"measurement": "kinase activity remaining", "setting": "inhibitor concentration 10 µM", "value": 76, "unit": "%"}]}
{"target": "MELK (UniProt Q14680)", "values": [{"measurement": "kinase activity remaining", "setting": "inhibitor concentration 0.1 µM", "value": 123, "unit": "%"}, {"measurement": "kinase activity remaining", "setting": "inhibitor concentration 1 µM", "value": 102, "unit": "%"}, {"measurement": "kinase activity remaining", "setting": "inhibitor concentration 10 µM", "value": 77, "unit": "%"}]}
{"target": "IR", "values": [{"measurement": "kinase activity remaining", "setting": "inhibitor concentration 0.1 µM", "value": 123, "unit": "%"}, {"measurement": "kinase activity remaining", "setting": "inhibitor concentration 1 µM", "value": 125, "unit": "%"}, {"measurement": "kinase activity remaining", "setting": "inhibitor concentration 10 µM", "value": 133, "unit": "%"}]}
{"target": "TESK1 (UniProt Q15569)", "sequence (Q15569 whole entry, looked up)": "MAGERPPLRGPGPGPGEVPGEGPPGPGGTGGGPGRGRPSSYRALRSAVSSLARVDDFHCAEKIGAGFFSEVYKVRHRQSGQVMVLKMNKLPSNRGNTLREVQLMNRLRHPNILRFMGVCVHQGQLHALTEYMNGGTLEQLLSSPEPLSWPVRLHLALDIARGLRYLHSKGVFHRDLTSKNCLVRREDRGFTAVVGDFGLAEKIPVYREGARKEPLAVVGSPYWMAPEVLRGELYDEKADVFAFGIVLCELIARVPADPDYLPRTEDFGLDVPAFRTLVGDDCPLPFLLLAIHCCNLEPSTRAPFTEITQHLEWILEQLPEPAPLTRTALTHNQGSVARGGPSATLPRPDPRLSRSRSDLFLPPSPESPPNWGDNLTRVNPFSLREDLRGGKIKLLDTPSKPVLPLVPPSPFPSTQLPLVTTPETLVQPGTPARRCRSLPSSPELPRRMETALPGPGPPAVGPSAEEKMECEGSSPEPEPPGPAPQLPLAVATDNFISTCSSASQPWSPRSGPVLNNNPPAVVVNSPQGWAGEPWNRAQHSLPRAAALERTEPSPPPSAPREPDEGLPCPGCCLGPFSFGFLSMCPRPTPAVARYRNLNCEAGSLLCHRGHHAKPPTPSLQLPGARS", "values": [{"measurement": "kinase activity remaining", "setting": "inhibitor concentration 0.1 µM", "value": 112, "unit": "%"}, {"measurement": "kinase activity remaining", "setting": "inhibitor concentration 1 µM", "value": 111, "unit": "%"}, {"measurement": "kinase activity remaining", "setting": "inhibitor concentration 10 µM", "value": 101, "unit": "%"}]}
{"target": "HIPK3 (UniProt Q9H422)", "sequence (Q9H422 whole entry, looked up)": "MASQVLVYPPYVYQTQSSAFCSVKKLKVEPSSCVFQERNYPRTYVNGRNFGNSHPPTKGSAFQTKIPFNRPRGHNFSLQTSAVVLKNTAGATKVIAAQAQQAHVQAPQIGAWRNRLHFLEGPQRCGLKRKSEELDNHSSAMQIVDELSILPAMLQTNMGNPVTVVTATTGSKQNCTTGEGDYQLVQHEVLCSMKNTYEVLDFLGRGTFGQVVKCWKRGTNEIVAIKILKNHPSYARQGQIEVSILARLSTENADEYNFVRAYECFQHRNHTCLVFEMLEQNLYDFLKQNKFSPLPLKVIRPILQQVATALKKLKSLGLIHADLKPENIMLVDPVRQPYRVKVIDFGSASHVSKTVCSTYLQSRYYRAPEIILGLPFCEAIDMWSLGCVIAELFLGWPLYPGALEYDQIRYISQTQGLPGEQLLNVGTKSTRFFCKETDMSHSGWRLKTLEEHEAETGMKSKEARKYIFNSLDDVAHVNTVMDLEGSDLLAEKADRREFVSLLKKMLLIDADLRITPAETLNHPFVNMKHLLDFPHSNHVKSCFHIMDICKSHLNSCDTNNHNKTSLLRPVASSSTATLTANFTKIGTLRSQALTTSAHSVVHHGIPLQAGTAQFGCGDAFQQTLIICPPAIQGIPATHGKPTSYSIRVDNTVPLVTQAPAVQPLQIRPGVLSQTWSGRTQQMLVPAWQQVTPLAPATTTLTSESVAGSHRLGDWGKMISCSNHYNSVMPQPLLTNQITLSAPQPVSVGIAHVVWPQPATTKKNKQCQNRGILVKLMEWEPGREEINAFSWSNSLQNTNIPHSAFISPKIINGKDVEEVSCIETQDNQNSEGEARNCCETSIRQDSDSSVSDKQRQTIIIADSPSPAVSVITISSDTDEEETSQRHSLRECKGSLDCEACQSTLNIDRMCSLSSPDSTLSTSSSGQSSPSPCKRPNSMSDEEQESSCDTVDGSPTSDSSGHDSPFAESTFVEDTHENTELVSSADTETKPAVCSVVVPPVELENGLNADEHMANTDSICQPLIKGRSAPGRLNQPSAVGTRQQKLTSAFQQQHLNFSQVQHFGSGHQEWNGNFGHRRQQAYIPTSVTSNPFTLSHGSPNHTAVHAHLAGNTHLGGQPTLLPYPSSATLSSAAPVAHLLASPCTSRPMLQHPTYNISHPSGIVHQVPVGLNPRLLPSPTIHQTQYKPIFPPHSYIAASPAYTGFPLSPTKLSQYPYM", "values": [{"measurement": "kinase activity remaining", "setting": "inhibitor concentration 0.1 µM", "value": 112, "unit": "%"}, {"measurement": "kinase activity remaining", "setting": "inhibitor concentration 1 µM", "value": 108, "unit": "%"}, {"measurement": "kinase activity remaining", "setting": "inhibitor concentration 10 µM", "value": 96, "unit": "%"}]}
{"target": "PDK1 (UniProt Q15118)", "sequence (Q15118 whole entry, looked up)": "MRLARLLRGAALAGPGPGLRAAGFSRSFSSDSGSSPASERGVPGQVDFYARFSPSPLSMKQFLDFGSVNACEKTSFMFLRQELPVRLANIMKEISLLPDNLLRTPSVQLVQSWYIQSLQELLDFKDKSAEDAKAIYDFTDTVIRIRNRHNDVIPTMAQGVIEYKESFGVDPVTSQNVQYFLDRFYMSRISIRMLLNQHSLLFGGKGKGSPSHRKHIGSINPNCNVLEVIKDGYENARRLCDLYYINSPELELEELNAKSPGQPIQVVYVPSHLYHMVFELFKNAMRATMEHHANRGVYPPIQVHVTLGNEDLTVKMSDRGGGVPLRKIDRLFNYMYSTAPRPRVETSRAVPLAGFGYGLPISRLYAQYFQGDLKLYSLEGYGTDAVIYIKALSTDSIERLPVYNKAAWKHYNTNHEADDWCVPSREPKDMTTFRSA", "values": [{"measurement": "kinase activity remaining", "setting": "inhibitor concentration 0.1 µM", "value": 104, "unit": "%"}, {"measurement": "kinase activity remaining", "setting": "inhibitor concentration 1 µM", "value": 107, "unit": "%"}, {"measurement": "kinase activity remaining", "setting": "inhibitor concentration 10 µM", "value": 95, "unit": "%"}]}
{"target": "CAMKK beta", "values": [{"measurement": "kinase activity remaining", "setting": "inhibitor concentration 0.1 µM", "value": 107, "unit": "%"}, {"measurement": "kinase activity remaining", "setting": "inhibitor concentration 1 µM", "value": 87, "unit": "%"}, {"measurement": "kinase activity remaining", "setting": "inhibitor concentration 10 µM", "value": 28, "unit": "%"}]}
{"target": "SRPK1 (UniProt Q96SB4)", "sequence (Q96SB4 whole entry, looked up)": "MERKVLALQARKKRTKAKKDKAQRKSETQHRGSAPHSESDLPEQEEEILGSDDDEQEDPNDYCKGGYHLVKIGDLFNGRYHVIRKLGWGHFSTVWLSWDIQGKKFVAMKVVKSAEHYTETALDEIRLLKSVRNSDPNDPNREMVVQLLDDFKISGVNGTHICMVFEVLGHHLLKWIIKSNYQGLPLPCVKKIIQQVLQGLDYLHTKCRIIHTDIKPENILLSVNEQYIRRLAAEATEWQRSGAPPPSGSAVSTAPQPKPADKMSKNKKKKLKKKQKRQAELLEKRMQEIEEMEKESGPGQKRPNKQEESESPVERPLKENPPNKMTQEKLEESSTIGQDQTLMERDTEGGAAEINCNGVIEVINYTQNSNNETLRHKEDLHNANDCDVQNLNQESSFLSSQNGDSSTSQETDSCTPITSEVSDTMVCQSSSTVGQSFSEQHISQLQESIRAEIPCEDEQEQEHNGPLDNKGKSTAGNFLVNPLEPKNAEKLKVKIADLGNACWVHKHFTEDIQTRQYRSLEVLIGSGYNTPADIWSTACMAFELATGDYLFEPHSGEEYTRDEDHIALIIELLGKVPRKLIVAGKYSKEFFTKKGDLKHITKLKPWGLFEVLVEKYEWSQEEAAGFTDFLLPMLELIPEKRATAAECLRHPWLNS", "values": [{"measurement": "kinase activity remaining", "setting": "inhibitor concentration 0.1 µM", "value": 89, "unit": "%"}, {"measurement": "kinase activity remaining", "setting": "inhibitor concentration 1 µM", "value": 63, "unit": "%"}, {"measurement": "kinase activity remaining", "setting": "inhibitor concentration 10 µM", "value": 19, "unit": "%"}]}
{"target": "DYRK3 (UniProt O43781)", "sequence (O43781 whole entry, looked up)": "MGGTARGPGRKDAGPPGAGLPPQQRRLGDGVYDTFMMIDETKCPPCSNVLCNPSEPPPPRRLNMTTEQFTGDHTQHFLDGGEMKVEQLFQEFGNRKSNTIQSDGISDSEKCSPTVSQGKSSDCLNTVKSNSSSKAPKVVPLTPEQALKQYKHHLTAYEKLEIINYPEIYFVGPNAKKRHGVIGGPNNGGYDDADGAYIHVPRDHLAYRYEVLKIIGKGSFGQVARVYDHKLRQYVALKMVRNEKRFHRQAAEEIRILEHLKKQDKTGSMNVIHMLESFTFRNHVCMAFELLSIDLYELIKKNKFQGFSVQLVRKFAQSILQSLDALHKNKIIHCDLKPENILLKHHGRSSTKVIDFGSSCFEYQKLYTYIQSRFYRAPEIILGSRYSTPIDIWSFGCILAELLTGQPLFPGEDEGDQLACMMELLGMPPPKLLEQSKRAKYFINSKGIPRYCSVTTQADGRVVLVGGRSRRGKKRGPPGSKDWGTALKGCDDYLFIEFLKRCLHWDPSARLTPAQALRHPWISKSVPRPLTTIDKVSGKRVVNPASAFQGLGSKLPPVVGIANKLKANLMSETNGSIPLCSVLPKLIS", "values": [{"measurement": "kinase activity remaining", "setting": "inhibitor concentration 0.1 µM", "value": 111, "unit": "%"}, {"measurement": "kinase activity remaining", "setting": "inhibitor concentration 1 µM", "value": 84, "unit": "%"}, {"measurement": "kinase activity remaining", "setting": "inhibitor concentration 10 µM", "value": 40, "unit": "%"}]}
{"target": "BRK (UniProt Q13882)", "sequence (Q13882 whole entry, looked up)": "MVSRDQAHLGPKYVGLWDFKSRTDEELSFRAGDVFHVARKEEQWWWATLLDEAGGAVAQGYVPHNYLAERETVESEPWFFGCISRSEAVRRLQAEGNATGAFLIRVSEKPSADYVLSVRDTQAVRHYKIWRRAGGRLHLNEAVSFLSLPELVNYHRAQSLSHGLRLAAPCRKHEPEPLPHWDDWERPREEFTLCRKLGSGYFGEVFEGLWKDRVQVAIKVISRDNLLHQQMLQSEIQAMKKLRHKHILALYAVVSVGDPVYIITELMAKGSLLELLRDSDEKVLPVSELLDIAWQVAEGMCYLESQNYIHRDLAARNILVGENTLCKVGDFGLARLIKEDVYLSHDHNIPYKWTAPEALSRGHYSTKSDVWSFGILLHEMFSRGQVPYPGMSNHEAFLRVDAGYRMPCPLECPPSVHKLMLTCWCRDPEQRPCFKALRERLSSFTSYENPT", "values": [{"measurement": "kinase activity remaining", "setting": "inhibitor concentration 0.1 µM", "value": 121, "unit": "%"}, {"measurement": "kinase activity remaining", "setting": "inhibitor concentration 1 µM", "value": 94, "unit": "%"}, {"measurement": "kinase activity remaining", "setting": "inhibitor concentration 10 µM", "value": 92, "unit": "%"}]}
